Screens (PubChem)
SARS PLP yeast – inhibitors of SARS-CoV papain-like protease in yeast; hit rate 0.19% among 330,000; Potency, µM (series often up to 32.9 µM), for inactives: at the top dose activity, positive = growth rescue, actives largely listed as activators; AID 485353; S. cerevisiae expressing SARS-CoV PLpro, growth rescue; calls by dose curve; further: potency means the concentration at half of the fitted maximal effect; 0% is about no effect; nearly all actives have a fitted effect of over 55% in size
Sm TGR block – blocks Schistosoma mansoni thioredoxin glutathione reductase | Q962Y6 | AID 485364 | purified TGR, DTNB reduction, TNB absorbance 405 nm | Potency, µM (highest dose often 114 µM), for the others: at the highest dose activity change, negative = inhibition, hits mostly inhibitors | hit rate 3% among 360,000; further: potency means the concentration at half of the fitted maximal effect; on the % scale 0 is the no-effect control and ±100 the full control effect; nearly all actives have a fitted effect of over 60% in size
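TGR 20 nM + NADPH 100 uM (dispensed conc.), cpd preinc 15 min RT; start with NADPH (500 uM addition) then DTNB (15 mM addition). Kinetic TNB absorbance, 405 nm filter. Four-parameter Hill fit across titration.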
Pf growth 96h – P. falciparum growth inhibition at 96 hour, primary screen for plastid delayed-death inhibitors. Potency, µM (top dose mostly 28.7 µM), inactives show at the top dose activity change, negative = inhibition, usual class: inhibitors. P. falciparum luciferase reporter growth, 96 h. hit rate 6.9% among 320,000. AID 504834; further: potency means the concentration at half of the fitted maximal effect; on the % scale 0 is the no-effect control and ±100 the full control effect
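Delayed-death screen, second-generation endpoint: infected erythrocytes, 2% hematocrit, 0.05% parasitemia final; 96 hours at 37 C, 5% CO2; luciferase detection reagent; luminescence decrease equals reduced growth.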
Pf growth 48h – inhibits P. falciparum growth in the first generation, 48 h; AID 504832; P. falciparum luciferase growth in erythrocytes, 48 h; hit rate 5.9% among 310,000; Potency, µM (series often up to 28.7 µM), without a hit: at the top dose activity change, negative = inhibition, hits mostly inhibitors; further: potency means the concentration at half of the fitted maximal effect; on the % scale 0 is the no-effect control and ±100 the full control effect
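A one-generation exposure of luciferase-tagged malaria parasites in RPMI 1640/Albumax erythrocyte culture, 37 C and 5% CO2. Inhibition is inferred from decreased luminescence after adding detection reagent.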
HCV inh – HCV inhibition. Potency, µM (doses to about 41.8 µM), for the others: top-dose activity change, negative = inhibition, actives largely listed as inhibitors. hit rate 3.4% among 340,000. Huh7.5.1 HCVcc-Cre infection, luciferase reporter, 44 h; further: potency means the concentration at half of the fitted maximal effect; on the % scale 0 is the no-effect control and ±100 the full control effect
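1,000 cells/well; 4 h culture; + compound; + HCVcc-Cre (~0.5 moi); 44 h; luciferase substrate, RT 15 min; read 15 sec.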
HCMV antiviral – inhibitors of human cytomegalovirus; HFF cells, HCMV-luciferase reporter, 72 h; stronger effect = lower value; activity change, negative = inhibition, % at 57.5 µM; hit rate 4.5% among 410,000; AID 1259415; in the data active means activity change below about -60%; inconclusive means no clear call, values can overlap the other calls; inactive means above about -39%; further: on the % scale 0 is the no-effect control and ±100 the full control effect
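HFF cells seeded 16 h at 37C, treated with compounds, infected with luciferase-reporter HCMV at MOI 1 PFU/cell; luciferase read at 72 h post infection, normalized to buffer-only and Salinomycin controls.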
* = called active by the depositor; ? = inconclusive; / = no result given; [ ] = dose if it differs, or a comment. An excerpt weighted towards active compounds, which were near 15% of everything screened. Unless noted, the call rests on the fitted dose curve; in most records, active means well fitted curve in the direction sought with a large enough effect; inconclusive means small, poorly fitted or top-dose-only effect, or another doubt; inactive means no such curve, though single readings can be large; an effect the other way counts as inactive or inconclusive.

SMILES | SARS PLP yeast | Sm TGR block | Pf growth 96h | Pf growth 48h | HCV inh | HCMV antiviral
CN1CCN(c2ccc(NC(=O)c3cc4ccccc4o3)cc2)CC1 | -0.9% | -15.4% | -1.9% | 0.7% | ? | 97.1
NS(=O)(=O)c1ccc(CCNS(=O)(=O)Cc2ccc(Cl)cc2)cc1 | 2.0% | 0.2% | 13.1µM* | 9.8% | 8.9% | 19.5
COc1cccc2cc(C(=O)N3CC(C)OC(C)C3)c(=O)oc12 (configuration not stated) | 0.4% | -12.0% | 3.8% | -0.4% | 9.9% | 21.0
Cc1c2cnn(CC(=O)N3CCN(c4ccccc4)CC3)c(=O)c2c(C)n1Cc1ccccc1Cl | / | 21.5% | / | / | / | 10.7
CC(C)n1c2ccccc2c2cc([N+](=O)[O-])ccc21 | 10.5% | 5.1% | 4.65µM* | ? | 8.91µM* | ?
O=C1C(=Cc2ccco2)CCC1=Cc1ccco1 | / | / | / | / | 0.3% | ?
COC(=O)C1=C(c2ccc(F)cc2OCc2ccccc2)C[C@@H]2CC[C@H]1N2C(=O)N1CCOCC1 | -9.9% | -25.3% | ? | 6.57µM* | -26.1% | ?
O=C(O)c1cc(-c2ccccc2)n(-c2ccc(Cl)cc2Cl)n1 | 1.3% | -3.1% | 21.1% | / | 23.3% | -16.2
COc1ccc2[nH]cc(CCNC(=O)CCC3CCCCC3)c2c1 | -7.0% | -5.8% | ? | -6.8% | -29.8% | -28.3
CC(=O)c1ccc(NC(=O)COC(=O)CCC2CCCC2)cc1 | -8.5% | / | / | / | 9.8% | 26.1
CC(C)(C)OC(=O)NCC12C=CC(O1)C1C(=O)N(Cc3ccccc3)C(=O)C12 (configuration not stated) | -95.1% | 8.91µM* | -13.8% | 5.2% | 22.1% | -25.5
O=C(Nc1nnc(C2=COCCO2)o1)c1ccc(Cl)cc1 | -6.6% | -16.1% | ? | 1.1% | -1.2% | -38.9
Cc1ccc(C(=O)NNC(=O)c2cccc(Br)c2)cc1 | -1.8% | 3.2% | ? | 22.4% | 29.4% | ?
O=C1/C(=C\c2ccncc2)N2CCC1CC2 | -0.5% | -33.3% | 2.1% | -0.3% | -1.7% | -7.0
Cc1ccc(-c2nc(CS(=O)CC(=O)NCc3ccc(F)cc3)c(C)o2)cc1 (configuration not stated) | 0.1% | -29.4% | ? | -12.7% | -12.5% | -18.1
NC(=O)N/N=C/c1ccc(-c2cccc(C(F)(F)F)c2)o1 | -4.2% | -4.6% | 74.3% | 33.7% | -1.0% | 26.1
O=C(C1c2ccccc2Oc2ccccc21)N1CCN(c2ccc(Cl)cc2)CC1 | -1.0% | -3.2% | 2.08µM* | / | ? | -6.8
COCCNC(=O)C1(C)CCCN(CCS(=O)(=O)c2ccc(C)cc2)C1 (configuration not stated) | / | / | / | / | / | 6.7
COc1cc(-c2nnc(NC(=O)c3ccc(S(=O)(=O)N4CCOCC4)cc3)o2)cc(OC)c1OC | -0.1% | 2.3% | 14.2% | 20.0% | / | -2.1
O=C(N/N=C/c1ccc([N+](=O)[O-])o1)c1ccc(NS(=O)(=O)c2cccs2)cc1 | -1.6% | 35.5µM* | 0.928µM* | 3.7µM* | 9.5% | -33.1
CC1CCc2c(sc(NC(=O)C3c4ccccc4Oc4ccccc43)c2C(=O)OC(C)C)C1 (configuration not stated) | / | -4.2% | / | / | / | -0.3
CCCCN(C(=O)c1cc(-c2ccc(F)cc2)nc2ccccc12)c1c(N)n(CCCC)c(=O)[nH]c1=O | 7.9% | 0.1% | 7.38µM* | ? | ? | -13.7
O=c1nc(/C=C/c2cc([N+](=O)[O-])ccc2Cl)cc(C(F)(F)F)[nH]1 | 14.4% | ? | -16.1% | / | -4.0% | -68.4*
CCN(c1ccccc1)c1nc(=O)c2cccnc2s1 | 0.2% | 5.0% | ? | 14.3% | -2.7% | -39.4
O=C(CSC1=N/C(=C/c2ccco2)C(=O)N1c1ccc(OC(F)F)cc1)NC1CCS(=O)(=O)C1 (configuration not stated) | -1.4% | 39.8µM* | -11.2% | 2.8% | 8.4% | -5.7
SMILES | SARS PLP yeast | Sm TGR block | Pf growth 96h | Pf growth 48h | HCV inh | HCMV antiviral
O=C(NCC1CCCO1)c1sc(=S)n2c1[nH]c(=O)c1ccc(C(=O)N3CCCCC3)cc12 (configuration not stated) | -6.4% | -1.0% | ? | 10.4µM* | 14.1% | 33.4
COc1ccc(OCC(O)Cn2c(=N)n(Cc3ccccc3)c3ccccc32)cc1 (configuration not stated) | -1.1% | 10.5% | ? | ? | 10µM* | -38.1
CCc1ccc(-c2csc(NC(=O)C3=NN(c4ccccc4)C(=O)CC3)n2)cc1 | -15.8% | -7.5% | ? | -29.0% | ? | -22.2
COc1cc(C(=O)Nc2ccc(C)cc2)c2ccccc2n1 | -4.0% | -10.9% | 16.6% | -14.4%[0.00184 µM] | -7.3% | -60.0*
CCn1c(=O)cc(SCC(=O)NCCc2ccc(OC)cc2OC)c2ccccc21 | / | 7.4% | / | / | / | 8.4
Cn1c(N)c(C(=O)CSc2nn(-c3ccc(F)cc3)c(=S)s2)c(=O)n(C)c1=O | 0.4% | -6.3% | ? | ? | 7.08µM* | ?
O=C(Nc1nccs1)NC(C(F)(F)F)C(F)(F)F | -4.7% | -9.6% | -9.4% | / | 6.0% | 18.8
Cc1ccccc1-n1c(/C=C/c2ccc(N(C)C)cc2)nc2ccccc2c1=O | / | 2.1% | / | / | / | -82.2*
Cn1ncc2c(N3CCN(c4ccc(Cl)c(Cl)c4)CC3)ncnc21 | -0.1% | -1.0% | ? | 9.28µM* | ? | -27.3
COc1cc(OC)c(OC)cc1/C=C/c1cc(C(F)(F)F)[nH]c(=O)n1 | -1.2% | 6.4% | 32.6% | 11.9% | -20.5% | ?
O=C(c1ccccc1)N1CCN(c2ccc(NCc3ccc4c(c3)OCO4)cc2)CC1 | 2.1% | -11.2% | ? | 22.1% | 11.2µM* | -35.0
Cc1ccn2c(Nc3ccccc3C)c(-c3ccccn3)nc2c1 | -33.4% | -4.3% | -15.0% | ? | 3.98µM* | -81.5*
COC(=O)c1ccc(NC(=O)CC2C(=O)N(c3cccc(OC)c3)C(=O)N2Cc2cccc(OC)c2)cc1 (configuration not stated) | / | 0.0% | / | / | / | ?
Nc1ccccc1-[n+]1c(-c2ccccc2)cc(-c2ccccc2)cc1-c1ccccc1 | 0.5% | 4.6% | 2.08µM* | 4.65µM* | -6.1% | ?
Cc1ccc([C@@H]2C[C@H]3[C@@H](CN2S(=O)(=O)c2ccc(C)cc2)C(=O)C[C@@H](c2ccc(Cl)cc2)N3S(=O)(=O)c2ccccc2C)cc1 | / | / | / | / | / | -15.0
Oc1ccc2ccccc2c1CN1CCN(c2ccccc2)CC1 | 4.2% | 2.82µM* | ? | 8.28µM* | 9.9% | 33.6
O=C(O)c1cccc(Cn2c(Cl)c(/C=N/Nc3ccccc3)sc2=O)c1 | 0.0% | 3.55µM* | ? | ? | ? | /
O=C(CN1CCOCCOCCOCC1)Nc1ccccc1 | -12.7% | -5.9% | -4.2% | / | -5.8% | 41.0
CCCC[N+]12CCC(CC1)C(C(O)(c1ccccc1)c1ccccc1)C2 (configuration not stated) | -1.6% | 0.8% | 10.4µM* | ? | 0.9% | -34.8
